This is a sample that favours compounds with a hit; in the whole collection about 3% have one here.
CF NFkB inh: blocks PAF-induced NF-kB reporter in cystic fibrosis cells. KKLEB NF-kB-GFP reporter, GFP fluorescence overnight. inhibition, % at 5 µM. 0.86% of 360,000 active;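 active means at least 50% inhibition at 5 µM, scaled per plate between neutral and stimulator controls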;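 further: PAF is a Pseudomonas aeruginosa culture filtrate used as stimulus; plate controls were PAF-stimulated DMSO wells for no effect and unstimulated DMSO wells for full effect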
Peg3 promoter: Peg3 promoter activity inhibition; AID 588405; 1.7% of 360,000 active; inhibition, % at 20 µM; HeLa PEG-Prom luciferase reporter, luminescence, overnight;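 active means inhibition of at least 50% at 20 µM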
KKLEB tox: CF airway cell cytotoxicity counter-screen; KKLEB CF airway cells viability, ATPlite luminescence, overnight; hits give low values; cells stimulated with P. aeruginosa culture filtrate; activity change (cytotoxicity), % at 5 µM; 0.36% of 360,000 active;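 active means corrected activity change at or below -50% at 5 µM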
HIF-2a inh: blocks HIF-2a reporter activity | AID 624352 | inhibition, % at 18.8 µM | 786-0 RCC cells HIF-2a reporter, luciferase luminescence, overnight | 0.72% of 360,000 active;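 active means inhibition of the luminescence signal of 40% or more relative to plate controls, in a single-dose primary screen at 18.75 µM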
TRPM1 prom inh: reduces MITF-dependent TRPM1 promoter luciferase signal; SK-MEL-5 TRPM1 promoter luciferase, 24 h; inhibition, % at 12.5 µM; 0.83% of 330,000 active;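 active means mean inhibition across replicates of 60% or more, whatever share of single replicates reaches that level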
ABHD5-PLIN5 inh: blocks binding of human ABHD5 to perilipin-5. Split G. princeps luciferase complementation, luminescence, 4 h. inhibition, % at 4 µM. AID 602281. 0.78% of 360,000 active;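 active means inhibition above the mean inhibition across every tested compound plus 3 SD, cut at about 22% in these data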;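 further: 0% = DMSO only wells and the 100% control is not disclosed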
Target sequence (Q00G26 whole entry, looked up): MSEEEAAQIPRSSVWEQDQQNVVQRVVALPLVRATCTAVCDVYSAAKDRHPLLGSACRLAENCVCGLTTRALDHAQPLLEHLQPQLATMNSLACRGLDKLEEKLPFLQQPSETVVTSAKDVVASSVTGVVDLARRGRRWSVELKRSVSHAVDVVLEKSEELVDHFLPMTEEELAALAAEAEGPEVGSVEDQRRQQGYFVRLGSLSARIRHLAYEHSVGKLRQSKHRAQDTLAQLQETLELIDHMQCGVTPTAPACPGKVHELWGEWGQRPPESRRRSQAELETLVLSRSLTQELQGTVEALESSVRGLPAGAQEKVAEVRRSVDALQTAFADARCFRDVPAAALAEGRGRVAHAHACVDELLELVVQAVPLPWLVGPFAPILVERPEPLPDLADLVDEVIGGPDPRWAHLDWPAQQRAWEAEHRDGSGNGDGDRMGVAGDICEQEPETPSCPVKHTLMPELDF
Target sequence (Q8WTS1 whole entry, looked up): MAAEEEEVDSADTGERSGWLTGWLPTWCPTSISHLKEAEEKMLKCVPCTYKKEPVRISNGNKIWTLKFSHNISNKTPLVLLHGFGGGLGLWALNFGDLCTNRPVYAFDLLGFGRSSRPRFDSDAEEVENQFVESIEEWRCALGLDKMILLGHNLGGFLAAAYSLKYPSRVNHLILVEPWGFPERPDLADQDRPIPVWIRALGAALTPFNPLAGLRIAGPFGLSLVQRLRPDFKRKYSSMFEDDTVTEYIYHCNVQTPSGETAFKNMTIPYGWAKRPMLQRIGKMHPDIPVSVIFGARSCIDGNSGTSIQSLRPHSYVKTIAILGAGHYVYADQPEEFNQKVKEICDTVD
An asterisk follows results filed as active; nt = not tested or not shown.

SMILES | CF NFkB inh | Peg3 promoter | KKLEB tox | HIF-2a inh | TRPM1 prom inh | ABHD5-PLIN5 inh
Cc1cc(C)c(S(=O)(=O)/N=C2/C=C(SCC(=O)O)C(=O)c3ccccc32)cc1C | 56* | 2 | -4 | 2 | 51 | -10
CN(C)c1ccc(C2/C(=C(/O)c3ccc(Br)cc3)C(=O)C(=O)N2C)cc1 (stereo unspecified) | -5 | 16 | 1 | 49* | 9 | 10
Cc1ccc(Cl)cc1N1CCN(C(=O)c2cc3c(=O)[nH]c4ccccc4c3n2C)CC1 | 27 | 56* | -14 | 1 | 64* | 3
O=C(Nc1ccc([N+](=O)[O-])cc1)C(c1ccccc1)c1ccccc1 | 2 | 52* | 3 | -4 | nt | -7
Cc1ccc2[nH]c(-c3cccc(F)c3)cc(=O)c2c1 | 40 | -183 | -1 | -120 | 7 | 0
COC(=O)C1CCC(=O)N1C(c1ccc(OC)cc1)c1cc(OC)c(OC)c(OC)c1 (stereo unspecified) | 52* | -26 | -20 | 28 | 30 | -4
O=C(COC(=O)c1cnc(Cl)c(Cl)c1)c1ccc(F)cc1 | 6 | 9 | 8 | -3 | 3 | -1
Cc1noc(C)c1-c1ccc(C(=O)Nc2ccccc2)c2occc12 | -62 | -360 | -8 | -381 | nt | 1
COC(=O)c1sc(-c2cccs2)cc1NC(=O)/C=C/C(=O)O | -23 | 0 | -9 | -9 | -4 | 8
CC1(C(=O)NS(=O)(=O)c2cccc(Cl)c2)CCN1C(=O)C1(c2ccccc2)CC1 (stereo unspecified) | 13 | -3 | 9 | 3 | nt | -7
COc1ccccc1N1C(=O)c2ccccc2NC1c1ccncc1 (stereo unspecified) | -12 | -7 | 8 | 8 | 7 | 1
CC[C@@H](C)[C@@H]1CN([C@@H](CN2CCC[C@H]2CN2C(N)=NC[C@H]2CC(C)C)C(C)C)C(=N)N1CCc1ccc(Cl)c(Cl)c1 | 23 | -7 | -9 | -4 | 0 | 13
C=CCNC(=S)NS(=O)(=O)c1cccs1 | 15 | 17 | 8 | 10 | 0 | -1
O=C1c2ccc3c4c(ccc(c24)C(=O)N1c1cccc(O)c1)C(=O)N(c1cccc(O)c1)C3=O | 51* | 22 | -11 | 13 | 100* | 4
O=S(=O)(Nc1cc(C(F)(F)F)ccc1N1CCOCC1)c1ccc2ccccc2c1 | 23 | 50* | -4 | 22 | -5 | 3
N#Cc1cccnc1Oc1ccccc1 | -4 | 0 | 10 | 12 | 12 | 3
CN1CCN(C2=Cc3cc(Cl)ccc3Sc3cc(F)ccc32)CC1 | 30 | 94* | -23 | 36 | -6 | 27*
CCCc1cc(=O)oc2c(CNc3ccc(OCC)cc3)c(O)ccc12 | 53* | 36 | -3 | 13 | 4 | -8
Cc1ccc(C#CC[N+]2(CC#Cc3ccc(C)cc3)CCCCC2)cc1 | 35 | 97* | -24 | 13 | 70* | 20
COCCN1CCN(C(=O)C2CCC(=O)N(CCc3ccccc3)C2)CC1 (stereo unspecified) | 17 | 4 | -4 | 10 | 4 | 0
CCCCCOc1ccc(Br)cc1/C(C)=N/NC1=NCCN1 | 52* | 81* | -23 | 31 | 70* | 7
CCCSc1cc(N2CCCC2)nc(-c2ccccc2)n1 | 10 | 19 | 2 | 15 | 3 | 1
COc1ccc(C2CC(c3cccc(Cl)c3)=NN2c2ccc(S(N)(=O)=O)cc2)cc1 (stereo unspecified) | 20 | 54* | 2 | -8 | -4 | -10
Clc1cccc(Cc2c(-c3ccco3)nc3ccc(Br)cn23)c1 | 43 | -8 | -4 | 24 | nt | 49*
C=C1C(=O)O[C@H]2[C@H]1[C@@H](O)CC(=C)[C@@H]1CC(=O)[C@@H](C)[C@H]21 | 85* | 36 | 11 | 26 | 38 | 12
SMILES | CF NFkB inh | Peg3 promoter | KKLEB tox | HIF-2a inh | TRPM1 prom inh | ABHD5-PLIN5 inh
CCCCCc1c(C)c(C#N)c2nc3ccccc3n2c1-n1ccnc1C | 14 | 9 | -24 | 21 | 8 | -1
C=CCN(CC=C)Cc1cc(=O)oc2ccc3ccccc3c12 | -16 | 45 | -13 | 26 | nt | 0
CCC(C)(C)NC(=O)C1CCCN(S(=O)(=O)c2ccc3c(c2)CC(C)N3C(=O)C2CC2)C1 (stereo unspecified) | 11 | 14 | -14 | 10 | -9 | 5
CCOC(=O)CSCC(NC(=O)OC(C)(C)C)C(=O)OCC (stereo unspecified) | 3 | 7 | 1 | 41* | 13 | 1
Nc1ccc2c(c1)C(=O)C(=O)c1ccccc1-2 | 80* | 100* | -96* | 93* | 107* | 14
CCN(CC)S(=O)(=O)c1ccc2[nH]c(=O)c3ccccc3c2c1 | 12 | 0 | -19 | 19 | -2 | -1
CC(C)C1C(=O)N(Cc2cn(CCC3OCCO3)nn2)CCS(=O)(=O)N1Cc1ccc(-c2ccc(Cl)c(Cl)c2)cc1 (stereo unspecified) | 31 | 60* | -9 | -33 | nt | 5
CC(C)c1ccc(NC(=O)Nc2nc(C(N)c3ccccc3)cs2)cc1 (stereo unspecified) | 12 | 110* | -43 | 5 | nt | -5
N=c1c(C(=O)NCc2ccco2)cc2c(=O)n3ccccc3nc2n1C1CCCC1 | 1 | -28 | -19 | 3 | 11 | 23*
CCc1nc2c(OCc3ccc(C(=O)N(C)C)cc3)cccn2c1N(C)C(=O)Nc1ccccc1OC | 11 | -6 | -14 | 9 | nt | 9
CCCC/C=C1/CCC(CN(C)C)C1=O (stereo unspecified) | -24 | 98* | 12 | -5 | 75* | -2
c1ccc(-c2cn(C[C@H]3CC[C@H](Cn4cc(-c5ccccn5)nn4)O3)nn2)nc1 | 16 | 0 | 12 | -5 | -1 | 4
O=c1cc(-c2ccc(O)c(O)c2)oc2ccc3ccccc3c12 | -92 | 20 | -32 | 6 | 88* | 2
CC(CNC(=O)CCS(=O)(=O)c1cc2c(cc1Cl)NC(=O)CO2)c1ccccc1 (stereo unspecified) | -7 | 13 | -1 | 4 | 7 | 1
COc1ccc(C(C(=O)NC(C)(C)C)n2c(=O)c(-c3cc4ccccc4[nH]3)nc3ccccc32)cc1 (stereo unspecified) | nt | nt | nt | -29 | nt | -2
CC(NC(=O)C1CCCN1S(=O)(=O)c1cccc2nsnc12)c1ccccc1 (stereo unspecified) | -1 | 2 | 8 | 10 | -3 | 2
COc1ccc(/C=N/NC(=O)c2ccc(NS(=O)(=O)c3cccs3)cc2)cc1 | -48 | 104* | -8 | -34 | -15 | 3
OCC1(Cc2cccc(Cl)c2)CCCN(Cc2cnn(-c3ccccc3)c2)C1 (stereo unspecified) | 8 | 9 | -2 | -9 | 2 | 14
Cc1ccc(/C=C/S(=O)(=O)NCC(=O)OCC(=O)NCc2ccccc2)cc1 | -11 | 12 | 6 | 15 | 13 | 0
COC(=O)c1ccc(COc2ccc(/C=N/Nc3cccc(C(=O)O)c3)cc2)cc1 | -5 | -159 | -6 | -86 | -19 | 2
CC(C)(C)NC(=O)C(c1ccccc1)n1c(=O)c(-c2ccccc2)nc2ccccc21 (stereo unspecified) | nt | nt | nt | 19 | nt | -5
OC(CNCCc1ccccc1)COc1ccc(OCC(O)CNCCc2ccccc2)cc1 (stereo unspecified) | 3 | 102* | -2 | 13 | 84* | 9
COc1cccc(/C=C2\SC(=S)N(CCCC(=O)N3CCCCC3)C2=O)c1 | 16 | 53* | -15 | 67* | 21 | 2

Screening results (PubChem BioAssay)
